# In the library only some 18% were active in any assay of this set; here they are far more common.
# TDP1 block: inhibitors of human tyrosyl-DNA phosphodiesterase TDP1; Q9NUW8; Potency, µM (highest dose often 130 µM), for inactives: at the highest dose activity change, negative = inhibition, usual class: inhibitors; recombinant TDP1, AlphaScreen DNA substrate cleavage; 350,000 tested, 0.28% active; AID 485290; note: potency is the fitted concentration of half-maximal effect; nearly all actives have a fitted effect of over 40% in size
# Target sequence (Q9NUW8 whole entry, looked up): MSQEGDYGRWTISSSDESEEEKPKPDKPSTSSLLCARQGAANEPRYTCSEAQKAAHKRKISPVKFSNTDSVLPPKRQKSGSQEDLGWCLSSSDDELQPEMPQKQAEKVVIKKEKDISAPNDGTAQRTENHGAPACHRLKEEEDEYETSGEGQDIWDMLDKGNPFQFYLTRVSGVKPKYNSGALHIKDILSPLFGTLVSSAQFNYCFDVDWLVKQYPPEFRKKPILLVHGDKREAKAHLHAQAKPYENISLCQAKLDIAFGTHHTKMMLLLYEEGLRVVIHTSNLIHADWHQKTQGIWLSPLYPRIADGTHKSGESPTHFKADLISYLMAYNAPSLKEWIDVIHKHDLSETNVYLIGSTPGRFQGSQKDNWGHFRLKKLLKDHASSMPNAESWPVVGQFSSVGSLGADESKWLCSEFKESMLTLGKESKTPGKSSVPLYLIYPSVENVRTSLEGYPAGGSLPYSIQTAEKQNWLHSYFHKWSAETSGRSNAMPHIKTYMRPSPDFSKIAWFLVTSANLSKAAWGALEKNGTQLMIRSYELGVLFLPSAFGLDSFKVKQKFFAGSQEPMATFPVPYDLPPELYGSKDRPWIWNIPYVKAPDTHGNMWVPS
#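 Recombinant E. coli-expressed Tdp1 (1 nM) preincubated with compound 15 min at RT, then 5'-biotin/3'-phosphotyrosine-FITC DNA substrate (15 nM) added for 5 min. AlphaScreen beads (10 ug/ml) added, 10 min RT; tyrosine-FITC cleavage read as signal loss.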
# Six1-Eya2 inh: blocks human Six1 binding to Eya2 | Q15475+O00167 | AlphaScreen GST-Six1/His-Eya2 binding, biochemical; active compounds read low | activity change, % (test concentration not listed) | 360,000 tested, 0.56% active; in the data active = activity change below about -65%; inconclusive = mostly about -30% to -63%
#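 Six1/Eya2 binding was read as AlphaScreen signal after compounds were pinned into GST-Six1 plus His-tagged Eya2 (5X stock 250/500 nM) in pH 8.0 Tris/NaCl/TCEP buffer, beads added, then incubated 1 h, 37 C, dark.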
# CtBP-E1A blk: inhibitors of CtBP/E1A interaction | AlphaScreen GST-E1A/His-CtBP binding, 1536-well; active compounds read low | activity change, % (concentration not given with the values) | 340,000 tested, 0.49% active | AID 651724; in the data active = activity change below about -65%; inconclusive = mostly about -30% to -63%
#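 GST-E1A and His-tagged CtBP (125 nM each as 5X stock) were preincubated with pin-transferred compound for 2 h at 37 °C in the dark, then glutathione donor and nickel acceptor beads were added for 1 h before AlphaScreen reading.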
# DT40 TDP1 CPT: growth inhibition of DT40 Tdp1-/-;hTDP1 cells with camptothecin (screen for TDP1 inhibitors); 420,000 tested, 12% active; chicken DT40 Tdp1-/-;hTDP1 cells + 20 nM CPT, ATP luminescence, 48 h; Potency, µM (doses to about 46.2 µM), for the others: top-dose activity change, negative = growth inhibition, usual class: inhibitors; note: potency is the fitted concentration of half-maximal effect; nearly all actives have a fitted effect of over 55% in size
#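 Cell growth measured by CellTiter-Glo luminescence after a minimum 48 h, 37 C compound exposure with 20 nM CPT in Tdp1-knockout DT40 cells stably expressing hTDP1, seeded 400/well; qHTS titration format.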
# IL-1B inflam inh: inhibitors of inflammasome signaling (IL-1 beta secretion). THP-1 LPS/ATP IL-1B secretion, AlphaLISA, 16 h; active compounds read low. activity change, % at 57.5 µM. 360,000 tested, 4.7% active. AID 743279; in the data active = activity change below about -50%; inconclusive = mostly about -30% to -49%
#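 THP-1 cells pretreated 1 hr with compounds (up to 57.5 uM final), then stimulated with LPS (250 ng/mL final) plus ATP (1.25 mM final); secreted IL-1B measured by AlphaLISA after 16 hr, decreased signal indicating inhibition.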
# DT40 TDP1 no CPT: qHTS for Inhibitors of human tyrosyl-DNA phosphodiesterase 1 (TDP1): qHTS in cells in absence of CPT; DT40 Tdp1-/- hTDP1 cells, no CPT, ATP luminescence, 48 h; Potency, µM (series often up to 46.2 µM), inactives show at the top dose activity change, negative = growth inhibition, hits mostly inhibitors; 420,000 tested, 15% active; note: potency is the fitted concentration of half-maximal effect; nearly all actives have a fitted effect of over 55% in size
#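 No-CPT arm: Tdp1-/-;hTDP1 DT40 cells (400/well) plus compounds, incubated ≥48 hr at 37 °C. Readout CellTiter-Glo luminescence.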
# Numbers without * were called inactive; ? = inconclusive; . = not tested or not shown; ! = not confirmed by another sample; [ ] = remark or other dose. Unless noted, calls come from the whole dose curve; as a rule, active = well fitted curve in the direction sought with a large enough effect; inconclusive = small, poorly fitted or top-dose-only effect, or another doubt; inactive = no such curve, though single readings can be large; an effect the other way counts as inactive or inconclusive. % is set by controls: 0 for no effect and ±100 for the full control effect.
SMILES,TDP1 block,Six1-Eya2 inh,CtBP-E1A blk,DT40 TDP1 CPT,IL-1B inflam inh,DT40 TDP1 no CPT
CCCCCCCCC(=O)N1CCN(c2cc3c(cc2F)c(=O)c(C(=O)O)cn3CC)CC1,.,13,9,-24%,29,-15%
O=C1C=C(N2CCCCC2)c2ccccc2C1=O,.,69,8,3.7µM*,-97*,6.5µM*
COc1ccc(NC(C)C(=O)N/N=C/c2c(O)ccc3ccccc23)cc1 (centres undefined),.,-16,-10,4.6µM*,144,5.8µM*
COc1ccc(COC(=O)c2[nH]c3c(c2C)C(=O)CC(c2ccc(OC)c(OC)c2)C3)cc1 (centres undefined),2%,.,.,9.2µM*,.,6.5µM*
CCCn1c(NC(=O)c2cccc(S(=O)(=O)N3CCCC3)c2)nc2ccccc21,12%,?,?,23µM*,-92*,13µM*
COC(=O)c1c(-c2cccc(C)c2)csc1NC(=O)C1CCCO1 (centres undefined),5%,-6,4,?,-9,18µM*
COc1ccc2c(Sc3ccc(C)cc3)c(C(=O)NCc3ccc(F)cc3)[nH]c2c1,0%,.,.,?,.,?
COc1ccc(CNC(=O)C(c2ccco2)N(C(=O)Cc2cccs2)c2cccnc2)cc1 (centres undefined),0%,-2,-15,?,0,?
C[C@]12C(=O)N(c3ccc(Br)cc3)C(=O)N1[C@@H]1c3ccccc3OC[C@@H]1[C@H]2c1ccccc1,.,-2,-18,?,3,?
COCCn1c(C)cc(C2=NNC(=Nc3ccc(Cl)cc3Cl)SC2)c1C,0%,-3,-1,?,-5,?
COC(=O)[C@@]12CCCN1[C@H](c1ccc(-c3ccc4c(c3)OCO4)cc1)[C@H]1C(=O)N(C)C(=O)[C@H]12,4%,-1,-5,?,8,?
O=[N+]([O-])c1cnccc1Nc1ccccc1,3%,3,-8,?,15,?
Cc1nnc(N2CCN(c3ccccc3F)CC2)c2c1nnn2Cc1ccc(F)cc1,5%,.,.,?,.,?
COc1cc2sc(-c3ccc(S(C)(=O)=O)cc3)c(C(=O)NCc3ccc(C)o3)c2cc1OC,2%,5,5,?,3,13µM*
COc1cc(-c2nc3ccc(N4CCN(C)CC4)cc3[nH]2)cc(OC)c1OC,3%,-26,-8,?,-52*,?
COc1ccc2c(Sc3ccccc3)c(C(=O)NCCN(C)C)[nH]c2c1,6%,.,.,?,.,?
CCn1cc(C(=O)N2CCN(c3ccc(F)cc3)CC2)c(=O)c2cc(S(=O)(=O)N3CCOCC3)ccc21,2%,.,.,-3%,.,2%
Cc1ccc(Cl)cc1N1CCN(C(=O)Cn2ncc3c([nH]c4ccccc43)c2=O)CC1,2%,.,.,?,.,?
CC12c3ccccc3C(c3ccccc31)C1C(=O)N(c3cccnc3)C(=O)C12 (centres undefined),2%,-5,-1,?,20,15µM*
O=C(NCCCN1CCCC1=O)Nc1ccc(F)c(Cl)c1,2%,5,-6,-4%,-3,-8%
COc1ccccc1CNC(=O)CCc1c(C)nn(-c2ccc(N3CCCCC3)nn2)c1C,10%,.,.,?,.,26µM*
CNc1ncc(-c2nnnn2-c2ccccc2)c(-c2ccccc2)n1,-3%,6,.,?,0,?
COc1cccc(/C=N/NC(=O)CN2C(=O)NC3NC(=O)NC32)c1 (centres undefined),-2%,-2,1,1%,0,-7%
Cc1ccc(N(CC(=O)NCCSCc2ccco2)S(=O)(=O)c2ccc(C)cc2)cc1,8%,-7,-6,-15%,-2,?
CC(C)(C)C(=O)Nc1cc(-c2cccc(Br)c2)nn1-c1ccccc1,0%,.,.,?,.,21µM*
SMILES,TDP1 block,Six1-Eya2 inh,CtBP-E1A blk,DT40 TDP1 CPT,IL-1B inflam inh,DT40 TDP1 no CPT
CCc1ccc(S(=O)(=O)Nc2cc3c(cc2C)n(C)c(=O)n3C)cc1,1%,9,.,5.2µM*,29,2.9µM*
CCCn1nnnc1SCC(=O)N1CCN(C(=O)c2ccco2)CC1,-3%,3,-3,2%,0,-2%
COc1ccccc1N1CCN(C(=O)CSc2n[nH]c(-c3ccccc3)n2)CC1,8%,.,.,?,.,?
O=C(c1ccc(Br)s1)N1CCN(c2ccccn2)CC1,2%,7,5,-25%,-17,-11%
Cc1[nH]n(-c2ccccc2)c(=O)c1C(C[N+](=O)[O-])c1ccc(Br)cc1 (centres undefined),9%,-6,-9,12µM*,-15,9.2µM*
O=C(NCCN1CCOCC1)c1nn2c(c1Cl)NC(c1ccccc1)CC2C(F)(F)F (centres undefined),4%,-2,-1,2%,13,-13%
CC(=O)NC1CCCC(NC(C)=O)C1 (centres undefined),.,7,7,21%,9,6%
CC[N+](CC)(CC)CC(=O)Nc1c(C)cccc1C,-9%[56.1 µM],0,8,18µM*!,4,14%
CSCC[C@H](NC(=O)OC(C)(C)C)C(=O)N/N=C/c1ccc2nccnc2c1,3%,-25,-8,?,19,12µM*
CC(CN1CCN(CC(C)C(=O)c2ccccc2)CC1)C(=O)c1ccccc1 (centres undefined),.,-3,0,?,2,-18%
CCN(CC)c1ccc(NC(=O)CN2C(=O)c3cccnc3Oc3ccccc32)c(C)c1,9%,.,.,16µM*,.,16µM*
Cc1ccc(C(=O)COC(=O)CCC(=O)Nc2ccc(Oc3ccccc3)cc2)cc1C,.,.,.,9%,.,-2%
CN(c1ccccc1)S(=O)(=O)c1cc(C(=O)c2nccn2C)ccc1Cl,2%,0,6,?,-22,16µM*
CCS(=O)(=O)c1ncc(Cl)c(C(=O)Nc2c(C(=O)Nc3cccc(C)c3)oc3ccccc23)n1,-1%,.,.,1µM*,.,0.73µM*
COc1cccc(OC)c1OCCCCN1CCC(Cc2ccccc2)CC1,-13%,-3,-1,?,-77*,18µM*
CCC(C)NCCCCOc1ccc(Br)cc1 (centres undefined),-3%,-1,-9,?,-26,16µM*
